Screens as filed in PubChem BioAssay.
In the library only some 4.9% were active in any assay of this set; here they are far more common.
HSF1 inhib – HSF1 inhibition; NIH3T3-HGL HSE-luciferase, MG132-induced, luminescence 8 h; hits give low values; activity change, negative = inhibition, % at 7.5 µM (by protocol); actives 0.77% (n = 300,000);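 active = more than half of replicate wells show activity change below -50%, luminescence cut by over half; inconclusive = some wells, but at most half, below -50%; inactive = no replicate well below -50%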;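 also: luciferase reports HSF-1 transcriptional activity via heat shock element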
Platelet DG rel – platelet dense granule release activity | human platelet-rich plasma, SFLLRN dense granule ATP release, luminescence | inhibition, %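 (compounds screened at 7.5 µM in platelet-rich plasma)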 | actives 0.22% (n = 300,000) | AID 1663;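 active = mean replicate score, as percent of positive control, at or above 50; inconclusive = mean below 50 but at least one replicate at or above 50; inactive = mean and every replicate below 50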
HSP90 refold inh – blocks HSP90-mediated luciferase refolding in reticulocyte lysate; AID 1789; Rabbit reticulocyte lysate, luciferase refolding luminescence, 3 h; inhibition, % at 5.6 µM; actives 0.91% (n = 290,000);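 active = inhibition above the screen-wide mean plus 3 SD, computed separately per campaign, cut at about 16% in these data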;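 also: inhibitors lower the luminescence because luciferase stays unfolded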
dFosB activator – mouse delta FosB homodimer activation; P13346; purified delta FosB, TAMRA-CDK5 oligo fluorescence polarization; percent of positive-control signal above neutral wells; activation, % at 25 µM; actives 0.99% (n = 340,000); AID 493131;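 active = mean activation above about 17%, with every replicate also reaching it, limit read from the data, passing the limit was not always enough; inconclusive = only one of the two conditions met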
Target sequence (P13346 whole entry, looked up): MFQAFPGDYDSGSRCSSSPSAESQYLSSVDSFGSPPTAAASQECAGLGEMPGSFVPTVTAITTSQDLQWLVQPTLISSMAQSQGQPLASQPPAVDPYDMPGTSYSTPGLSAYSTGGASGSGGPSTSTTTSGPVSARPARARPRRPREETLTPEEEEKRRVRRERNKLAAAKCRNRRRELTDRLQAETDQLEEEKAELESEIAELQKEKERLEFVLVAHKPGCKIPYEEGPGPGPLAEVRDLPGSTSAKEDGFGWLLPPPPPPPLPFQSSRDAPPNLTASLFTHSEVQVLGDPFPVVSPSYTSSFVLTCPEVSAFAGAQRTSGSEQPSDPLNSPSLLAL
HSF-1 act – increases HSF-1 driven luciferase reporter signal; NIH3T3-HGL HSF-1 luciferase reporter, MG132, 8 h; 100% = twice DMSO control signal; activation, % at 9 µM; actives 1.7% (n = 300,000);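 active = mean replicate activation of at least 50% with a set share of replicates each reaching 50%; inconclusive = only one of those two conditions met; inactive = mean below 50% and too few replicates reaching it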
MPTP block – inhibitors of mitochondrial permeability transition pore. isolated mouse mitochondria, Ca2+ swelling absorbance, 30 min. actives 1.4% (n = 360,000). AID 602449. inhibition, % at 10 µM;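 active = inhibition of 50% or more, scaled per plate between neutral and stimulator controls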
Numbers stand for hits; - = inactive; ? = inconclusive; . = no result shown.

SMILES | HSF1 inhib | Platelet DG rel | HSP90 refold inh | dFosB activator | HSF-1 act | MPTP block
CCCc1cc(=O)[nH]c(SCc2nc3ccccc3s2)n1 | - | - | - | - | 61.6 | -
CCc1nc2ccc(C(=O)NCCCn3ccnc3)cn2c1N(CC)C(=O)NCCc1ccccc1 | . | . | . | . | . | -
Nc1nnc(CSCc2ccccc2Cl)s1 | - | - | - | - | 56.2 | -
O=C(Nc1nccs1)c1ccc(COc2ccc(F)cc2)o1 | - | - | - | - | ? | -
CCCOc1ccc(C(=O)N/N=C/c2c[nH]c3ccc(Br)cc23)cc1 | - | - | - | - | - | -
CC(NC(=O)CCc1nc2cc(S(=O)(=O)N3CCOCC3)ccc2n1C)c1ccc(S(N)(=O)=O)cc1 (stereo not drawn) | - | 55.3 | - | - | - | -
Cc1cc(C)n(Cc2ccc(NC(=O)c3ccc(COc4ccccc4Br)cc3)cc2)n1 | - | - | - | - | - | -
COc1ccc(N2CC(C(=O)N3CCN(c4ccccc4)CC3)CC2=O)cc1 (stereo not drawn) | - | - | - | - | - | -
CC1Cc2ccccc2N1C(=O)COC(=O)c1ccc(S(=O)(=O)N(C)C)cc1 (stereo not drawn) | -78 | - | - | - | - | -
CCC(C)[C@H](N)c1nnc(SCC(=O)Nc2cccc(Cl)c2)o1 (stereo partly drawn) | - | - | - | - | 108.1 | -
O=C(N/N=C/c1cccc(Oc2ccccc2)c1)c1ccccc1F | - | - | - | - | - | -
Nn1c(SCc2nc3ccccc3[nH]2)nnc1-c1cccnc1 | - | - | - | - | - | -
S=C1SCN(Cc2cccnc2)CN1Cc1cccnc1 | -86 | - | - | - | - | -
COc1cccc(C2c3c(oc4ccccc4c3=O)C(=O)N2Cc2ccco2)c1 (stereo not drawn) | - | - | . | - | 59 | -
Cn1c(CO)cnc1SCC(=O)c1ccc(Cl)cc1 | - | - | - | - | 80 | -
O=C(O)c1cc(Cl)c(Cl)cc1C(=O)Nc1cccc2cccnc12 | - | - | - | - | - | -
CCC(C)[C@H](NC(=O)[C@@H]1Cc2ccccc2CN1)C(=O)Nc1ccc2c(c1)OCO2 (stereo partly drawn) | - | - | - | - | 77 | -
O=C(O)/C=C/c1cnc2ccccc2n1 | - | - | - | - | - | -
COCCCNCCOc1ccc(C)cc1[N+](=O)[O-] | - | - | - | - | 58.7 | -
COc1ccccc1C(=O)N1CCCC(C)(C(=O)NS(=O)(=O)C2CC2)C1 (stereo not drawn) | . | . | . | . | . | -
CCN(C(=O)c1cc2c(=O)[nH]c3ccc(C)cc3c2s1)c1ccccc1F | - | - | - | - | 58 | -
CCOC(=O)/C=C(/C)N1N=C(c2ccc(OC)cc2)CC1c1cccc([N+](=O)[O-])c1 (stereo not drawn) | - | - | - | - | 59 | -
CC1CCc2c(sc3nc(CSc4n[nH]c(N)n4)[nH]c(=O)c23)C1 (stereo not drawn) | - | - | - | - | - | -
Cc1cc(C)c2c(N)c3cccc(C)c3nc2n1 | - | - | - | 49 | - | -
CC(C)c1[nH]nc2c1C(c1ccco1)C(C#N)=C(N)O2 (stereo not drawn) | - | - | - | - | 55 | -
SMILES | HSF1 inhib | Platelet DG rel | HSP90 refold inh | dFosB activator | HSF-1 act | MPTP block
CCCCCCSc1ccc([C@H]2N[C@@](C)(C(=O)OC)[C@H]3C(=O)N(CC)C(=O)[C@@H]23)cc1 | - | - | . | - | - | -
COc1cc(-c2nc(-c3ccc4c(c3)-c3ccccc3S4(=O)=O)c(-c3ccccc3)[nH]2)cc(OC)c1O | - | - | - | - | 65 | -
COc1ccc(CN2CCN(Cc3c[nH]c4ccccc34)CC2)cc1OC | . | . | . | . | . | -
c1csc(-c2nc3ccccc3[nH]2)c1 | . | . | - | - | . | -
COc1ccc(C(=S)Nc2ccc(N(C)C)cc2)cc1 | - | - | - | - | 60 | -
Cc1ccccc1-n1c(=O)cc(N2CCc3ccccc32)[nH]c1=O | -79 | - | - | - | - | -
Cc1ccc(-n2cc3c(=O)n(C)c(=O)n(C)c3c2)cc1C | - | - | - | - | - | -
CC(C)C(=O)Nc1cccc(C(=O)Nc2cc([N+](=O)[O-])ccc2Cl)c1 | - | - | - | - | - | -
c1ccc(Cc2noc(CN3CCN(CCOc4ccccc4)CC3)n2)cc1 | - | - | - | - | - | -
COc1ccc(-c2cc(C(=O)Nc3ccc(S(=O)(=O)Nc4onc(C)c4C)cc3)c3ccccc3n2)cc1 | - | - | - | - | - | -
